In PubChem BioAssay one finds composite z-score and z-score data, which are given here for 16 molecules.

The subject of assay [1] is Human papillomavirus type 1a protein E7 (residues 44-93). The assay is described as follows: HPV1a E7 fragment binders on microarrays, primary screen, biochemical, small-molecule microarray, residues 44-93, 635 nm fluorescence (AID 1108).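 Note: E7 fragment applied at 1 µg/mL in TBST for 1 h at 4 C; score combines spot fluorescence with its signal to noise ratio.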 Conditions: small-molecule microarray binding, fluorescence 635 nm; higher = more signal.
Assay [2] in a line: modulators of HCV replicon luciferase signal, primary screen, HCV replication inhibitor project, Huh7 cells, luciferase reporter (AID 1109).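 Note: huh7 hepatoma cells harbouring a luciferase neomycin HCV replicon reporter; luciferase luminescence as measure of HCV replicon replication; test concentration not given here.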 Conditions: 48 h, higher = more signal.
In assay [3] the target is Left-right determination factor 2 (Homo sapiens) (UniProt O00292). Nature of the assay: LEFTY2 binders on small-molecule microarrays, primary screen, biochemical, small-molecule microarray, 635 nm fluorescence scan (AID 1110). The conditions noted are these: LEFTY2 binding, higher = more signal.
Assay [4] has as its target Calmodulin-1 (Homo sapiens) (UniProt P0DP23). The assay is described as follows: CALM1 binders on microarrays, EGTA buffer, profiling panel, biochemical, small-molecule microarray, Cy5-labelled CALM1 (AID 1111).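 Note: labelled calmodulin applied in Tris saline Tween buffer holding calcium plus EGTA and DTT.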 The conditions noted are these: Cy5-CALM1 binding fluorescence, higher = more signal.
Assay [5] shares this target. Nature of the assay: calcium-bound CALM1 binders on microarrays, profiling panel, artefact control for SMM control-protein annotation, biochemical, small-molecule microarray, Cy5-labelled CALM1, plus calcium (AID 1112).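 Note: score merges spot fluorescence with signal to noise from triplicate slides.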 Conditions: Cy5-CALM1 binding fluorescence, higher = more signal.
Assay [6] is described as follows: small-molecule microarray binders of probe aWnt5a, primary screen, biochemical, biotinylated probe, 635/667 nm fluorescence (AID 1113).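 Note: score merges 667 nm fluorescence intensity with signal-to-noise per printed feature.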 Conditions: higher = more signal.
A short description of assay [7]: small-molecule microarray binders of probe aShh, primary screen, biochemical, biotinylated probe, 635/667 nm fluorescence (AID 1114).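 Note: probe is biotin-labelled aShh protein from a stem cell growth factor screen; measures binding of labelled protein to compounds printed on the slide; score merges feature fluorescence at 667 nm with signal-to-noise.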 The conditions noted are these: higher = more signal.
Assay [8] can be described thus: small-molecule microarray binders of probe aNog, primary screen, biochemical, biotinylated probe, 635/667 nm fluorescence (AID 1115).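 Note: probe is biotinylated aNog protein used at 0.15 µg/mL for 1 h at 4 C; z-score combines 667 nm fluorescence of each spot with its signal to noise.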 The conditions noted are these: higher = more signal.
The target of assay [9] is Torsin-1A-interacting protein 1 (Homo sapiens) (UniProt Q5JTV8). Nature of the assay: LAP1 binders from COS7 cell lysate, primary screen, small-molecule microarray, 635/667 nm fluorescence (AID 1116). Conditions: COS7-hLAP1 lysate binding, 635 nm fluorescence, higher = more signal.
For assay [10], the target named is Alpha-bungarotoxin (Bungarus multicinctus) (UniProt P60615). The assay is described as follows: alpha-bungarotoxin binders on microarray, profiling panel, artefact control for SMM control protein annotation, biochemical, small-molecule microarray, Alexa647 label, 635/667 nm fluorescence (AID 1117). Conditions: alpha-BTX-A647 binding fluorescence, higher = more signal.
Sequence of Alpha-bungarotoxin (Bungarus multicinctus) (P60615 whole entry, looked up): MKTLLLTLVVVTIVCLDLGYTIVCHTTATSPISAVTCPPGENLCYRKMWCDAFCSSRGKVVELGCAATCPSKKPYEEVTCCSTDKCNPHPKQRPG

Sequence of Torsin-1A-interacting protein 1 (Homo sapiens) (Q5JTV8 whole entry, looked up): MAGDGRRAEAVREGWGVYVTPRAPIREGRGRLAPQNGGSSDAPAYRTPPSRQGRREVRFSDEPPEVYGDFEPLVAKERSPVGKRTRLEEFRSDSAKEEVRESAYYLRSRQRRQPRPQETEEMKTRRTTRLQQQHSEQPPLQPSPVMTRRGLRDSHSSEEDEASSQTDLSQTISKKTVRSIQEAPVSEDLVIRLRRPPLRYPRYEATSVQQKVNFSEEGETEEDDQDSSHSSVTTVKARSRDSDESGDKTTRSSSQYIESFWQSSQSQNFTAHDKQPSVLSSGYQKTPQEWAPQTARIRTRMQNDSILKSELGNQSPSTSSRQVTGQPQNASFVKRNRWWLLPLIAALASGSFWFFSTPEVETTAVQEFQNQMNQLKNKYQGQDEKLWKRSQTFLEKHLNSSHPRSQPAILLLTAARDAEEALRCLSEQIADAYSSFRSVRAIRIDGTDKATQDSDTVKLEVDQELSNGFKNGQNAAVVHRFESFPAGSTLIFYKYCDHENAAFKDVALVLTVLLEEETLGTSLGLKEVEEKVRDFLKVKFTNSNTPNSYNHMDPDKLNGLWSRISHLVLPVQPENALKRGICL
Sequence of Left-right determination factor 2 (Homo sapiens) (O00292 whole entry, looked up): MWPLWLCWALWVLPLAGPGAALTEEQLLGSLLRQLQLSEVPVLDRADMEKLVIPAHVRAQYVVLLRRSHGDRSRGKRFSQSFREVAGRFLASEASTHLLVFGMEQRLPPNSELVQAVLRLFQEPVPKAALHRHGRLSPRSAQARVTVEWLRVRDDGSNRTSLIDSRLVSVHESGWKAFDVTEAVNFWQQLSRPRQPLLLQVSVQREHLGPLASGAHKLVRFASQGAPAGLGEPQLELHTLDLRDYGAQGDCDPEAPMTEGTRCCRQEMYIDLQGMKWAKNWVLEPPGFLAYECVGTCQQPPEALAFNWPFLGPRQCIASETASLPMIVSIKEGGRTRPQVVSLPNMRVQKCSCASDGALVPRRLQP

As to `CC(C)[Si](OCC[C@H]1O[C@]2(C(=O)N(Cc3ccccc3)c3ccccc32)[C@@H](C)[C@@H]1[Si](C)(C)O)(C(C)C)C(C)C`, the composite z-score was 0.161 in [1]; -0.261 in assay [3]; 0.214 in [4]; 0.3 in assay [5]; -0.216 in assay [6]; 0.0204 in assay [7]. Besides, the figures for the composite z-score in assay [8], in assay [9] and in assay [10] were 0.0073, 0.153 and -0.513, respectively. This molecule also had a z-score in assay [2] of -1.22.

With `O=C(NCC(F)(F)F)[C@@H]1c2ccccc2C(=O)N(Cc2ccccc2Cl)[C@H]1c1ccc(CO)cc1`, the composite z-score in assay [1] is -0.804; in assay [3] it was -1.44; in [4] it was -0.483; in [5], -0.135; in [6], -0.147; in [7], 0.245. Moreover, the composite z-score was -0.0689 in assay [8], -1.19 in [9] and -1.18 in [10]. In assay [2], this molecule returned a z-score of -1.03.

Consider `O=C(NCc1ccccc1)c1ccc(Br)cc1[N+](=O)[O-]`, for which the composite z-score is -0.0303 in assay [1]; 0.61 in [3]; 0.216 in [4]; 0.321 in assay [5]; -0.0462 in assay [6]; -0.141 in [7]. Also, the figures for the composite z-score in assay [8], in assay [9] and in [10] were -0.318, 0.0817 and 1.29, respectively. Further, the z-score in assay [2] is -0.3.

Turning to `CC(=O)NCCCC[C@@H]1NC(=O)[C@H]2C[C@@H](C(=O)NCCCCCCN(C)C)[C@@H](c3ccc(O)cc3)N2C1=O`, the composite z-score in assay [1] was 0.19; in [3], 0.851; in assay [4], -0.382; in [5], -1.53; in assay [6], -0.154; in assay [7] it was 0.23. The composite z-score came out at 0.512 in [8], 1.85 in [9] and 2.01 in assay [10]. The molecule further showed a z-score in assay [2] of 1.87.

With `CCCC[C@H]1OB(O)C[C@H]2C1=C(COC)C[C@H]1C(=O)N(Cc3ccccc3)C(=O)[C@H]12`, the composite z-score in assay [1] was -0.0721; in [3], 0.313; in assay [4], 0.188; in assay [5], -0.0421; in [6], -0.0327; in assay [7], -0.0904. Moreover, the composite z-score was found to be 0.0649 in [8], 0.25 in assay [9] and 0.526 in [10]. Further, the z-score in [2] was 0.202.

For the molecule `Cc1ccc(S[C@]2(C(=O)NC(C)C)CC(=O)N(C3Cc4ccccc4C3)[C@@H]2c2ccc(CO)cc2)cc1`, the composite z-score in assay [1] is 0.951; in assay [3] it was -0.873; in assay [4], -0.329; in assay [5], -0.603; in [6] it was -0.098; in [7], -0.421. In addition, the values for the composite z-score in [8], in [9] and in [10] were -0.315, 1.52 and 1.12, respectively. In addition, the z-score in assay [2] is -2.01.

As for `O=C(NCc1ccccc1)[C@@]1(CCS(=O)(=O)c2ccccc2)COC(c2ccc(OCCCO)cc2)=N1`, the composite z-score was 0.623 in [1]; -0.0893 in assay [3]; 2.16 in assay [4]; 1.11 in [5]; 0.111 in assay [6]; 0.504 in [7]. In addition, the composite z-score in [8] was determined as 1.85; in [9] it was 1.95; in assay [10] it was 3.73. For the same molecule, in assay [2], the z-score was -1.71.

As for `CCOC(=O)C[C@H]1[C@H](OC(=O)c2ccccc2-c2ccccc2)[C@@H](NC(=O)c2ccc(-c3ccccc3)cc2)c2cc(OCCCO)ccc2N1C(=O)Cc1ccc(OC)cc1`, the composite z-score in [1] was 0.295; in assay [3] it was 0.462; in assay [4] it was -0.203; in [5], -0.499; in assay [6] it was -0.111; in [7], -0.0626. Also, the composite z-score in assay [8] was -0.31; in assay [9], -0.0098; in [10] it was 0.322. In assay [2], the z-score is -2.04.

In the case of `CCC1=C2CN(Cc3ccccc3Br)[C@@H]([C@@H](O)Cc3ccccc3)C2C=CCC1` (stereo not given in full), the composite z-score in [1] was 1.38; in [3], 0.473; in assay [4], 0.417; in assay [5] it was -0.419; in assay [6] it was -0.148; in assay [7] it was -0.0709. Further, the figures for the composite z-score in [8], in assay [9] and in assay [10] were -0.278, -0.131 and 0.616, respectively. In [2], this molecule registered a z-score of -2.97.

For `COCCCNC(=O)[C@@]1(c2ccc([N+](=O)[O-])cc2)CC(=O)N(C2CCCCC2)[C@@H]1c1ccc(CO)cc1`, the composite z-score in assay [1] was 0.361; in [3], -0.256; in assay [4] it was -0.702; in assay [5], -0.762; in assay [6], -0.418; in assay [7], -0.8. Further, the composite z-score in assay [8] is -0.811; in assay [9] it was -0.218; in [10], -0.374. Also, in [2], the z-score was -0.558.

On to `CC(C)CN1C(=O)[C@@]2(Cc3ccccc31)c1ccccc1C(=O)N(C1CCCCC1)[C@H]2c1ccc(CO)cc1`, for which the composite z-score in [1] was -0.973; in [3], -0.841; in assay [4] it was -0.0258; in assay [5] it was 0.644; in assay [6], -0.0944; in assay [7], -0.0626. Also, the composite z-score in [8] was 0.697; in [9] it was -0.256; in assay [10], -1.06. For the same molecule, in assay [2], the z-score was -0.192.

On to `C=CC[C@@]1(C(=O)N2CCOCC2)N=C(c2ccc(OCCCO)cc2)O[C@@H]1c1ccccc1`, for which the composite z-score in assay [1] is 0.0433; in [3], -0.464; in assay [4] it was 0.0981; in [5], 0.0806; in assay [6], -0.166; in assay [7] it was -0.184. The composite z-score in assay [8] was determined as 0.34; in assay [9] it was 1.68; in assay [10] it was 2.84. The z-score in assay [2] is -0.802.

Turning to `COCCOC(=O)N1C(=O)[C@@]2(c3cc(C#CC4=CCCCC4)ccc31)[C@H](c1ccc(O)cc1)N1[C@H](c3ccccc3)[C@H](c3ccccc3)OC(=O)[C@H]1[C@@H]2C(=O)N1CCCCCCC1`, the composite z-score in assay [1] was 1.29; in assay [3], 0.8; in assay [4] it was 1.11; in assay [5], 0.716; in assay [6], -0.0732; in assay [7], 0.332. For the same molecule, the composite z-score in [8] was found to be 0.512; in assay [9] it was 0.691; in assay [10], 1.69. In assay [2], this molecule displayed a z-score of -0.387.

Turning to `COCC(=C=CC[C@H](O)c1ccc(OCCO)cc1)C[C@H](O)c1ccccn1`, the composite z-score was 0.131 in assay [1]; -0.454 in assay [3]; -0.581 in [4]; -0.705 in [5]; -0.186 in assay [6]; 0.235 in assay [7]. Also, the composite z-score is 0.0516 in assay [8], 0.925 in assay [9] and -0.458 in assay [10]. This molecule yielded a z-score in [2] of -0.932.

Take `C[N+](C)(C)CCCC[C@@H]1NC(=O)[C@H]2C[C@@H](C(=O)NCc3ccc(F)cc3)[C@@H](c3cccc(OCCO)c3)N2C1=O`: the composite z-score was 0.276 in assay [1]; 0.503 in assay [3]; 0.884 in assay [4]; 0.869 in assay [5]; -0.0522 in assay [6]; -0.0904 in assay [7]. Further, the composite z-score is 0.0519 in [8], 1.42 in [9] and 1.15 in [10]. Also, in [2], the z-score was 0.328.

In the case of `COCCOC(=O)N1C(=O)[C@@]2(c3cc(C#CC4(O)CCCCCC4)ccc31)[C@H](C(=O)N1CCCCCCC1)[C@H]1C(=O)O[C@H](c3ccccc3)[C@H](c3ccccc3)N1[C@@H]2c1ccc(O)cc1`, the composite z-score was found to be 0.554 in assay [1]; 0.333 in assay [3]; 1.31 in [4]; 0.639 in [5]; 0.629 in assay [6]; 1.9 in assay [7]. For the same molecule, the composite z-score in assay [8] was 2.13; in [9], 3.24; in [10], 1.73. In addition, the z-score in [2] was -0.937.
